JMJD2A Tudor: JMJD2A Tudor domain (human) inhibition. Potency, µM (series often up to 114 µM), hits mostly inhibitors. AlphaScreen JMJD2A-Tudor / H3K4me3 peptide binding. actives 4.4% (n = 390,000). O75164; further: nearly all actives have a fitted effect of over 50% in size
BAZ2B inh: BAZ2B (human) inhibition; AID 504333; AlphaScreen BAZ2B-H3K14Ac peptide displacement; actives 4.4% (n = 360,000); Q9UIF8; Potency, µM (titrated, usually from 114 µM), usual class: inhibitors; further: nearly all actives have a fitted effect of over 60% in size
Target sequence (Q9UIF8 whole entry, looked up): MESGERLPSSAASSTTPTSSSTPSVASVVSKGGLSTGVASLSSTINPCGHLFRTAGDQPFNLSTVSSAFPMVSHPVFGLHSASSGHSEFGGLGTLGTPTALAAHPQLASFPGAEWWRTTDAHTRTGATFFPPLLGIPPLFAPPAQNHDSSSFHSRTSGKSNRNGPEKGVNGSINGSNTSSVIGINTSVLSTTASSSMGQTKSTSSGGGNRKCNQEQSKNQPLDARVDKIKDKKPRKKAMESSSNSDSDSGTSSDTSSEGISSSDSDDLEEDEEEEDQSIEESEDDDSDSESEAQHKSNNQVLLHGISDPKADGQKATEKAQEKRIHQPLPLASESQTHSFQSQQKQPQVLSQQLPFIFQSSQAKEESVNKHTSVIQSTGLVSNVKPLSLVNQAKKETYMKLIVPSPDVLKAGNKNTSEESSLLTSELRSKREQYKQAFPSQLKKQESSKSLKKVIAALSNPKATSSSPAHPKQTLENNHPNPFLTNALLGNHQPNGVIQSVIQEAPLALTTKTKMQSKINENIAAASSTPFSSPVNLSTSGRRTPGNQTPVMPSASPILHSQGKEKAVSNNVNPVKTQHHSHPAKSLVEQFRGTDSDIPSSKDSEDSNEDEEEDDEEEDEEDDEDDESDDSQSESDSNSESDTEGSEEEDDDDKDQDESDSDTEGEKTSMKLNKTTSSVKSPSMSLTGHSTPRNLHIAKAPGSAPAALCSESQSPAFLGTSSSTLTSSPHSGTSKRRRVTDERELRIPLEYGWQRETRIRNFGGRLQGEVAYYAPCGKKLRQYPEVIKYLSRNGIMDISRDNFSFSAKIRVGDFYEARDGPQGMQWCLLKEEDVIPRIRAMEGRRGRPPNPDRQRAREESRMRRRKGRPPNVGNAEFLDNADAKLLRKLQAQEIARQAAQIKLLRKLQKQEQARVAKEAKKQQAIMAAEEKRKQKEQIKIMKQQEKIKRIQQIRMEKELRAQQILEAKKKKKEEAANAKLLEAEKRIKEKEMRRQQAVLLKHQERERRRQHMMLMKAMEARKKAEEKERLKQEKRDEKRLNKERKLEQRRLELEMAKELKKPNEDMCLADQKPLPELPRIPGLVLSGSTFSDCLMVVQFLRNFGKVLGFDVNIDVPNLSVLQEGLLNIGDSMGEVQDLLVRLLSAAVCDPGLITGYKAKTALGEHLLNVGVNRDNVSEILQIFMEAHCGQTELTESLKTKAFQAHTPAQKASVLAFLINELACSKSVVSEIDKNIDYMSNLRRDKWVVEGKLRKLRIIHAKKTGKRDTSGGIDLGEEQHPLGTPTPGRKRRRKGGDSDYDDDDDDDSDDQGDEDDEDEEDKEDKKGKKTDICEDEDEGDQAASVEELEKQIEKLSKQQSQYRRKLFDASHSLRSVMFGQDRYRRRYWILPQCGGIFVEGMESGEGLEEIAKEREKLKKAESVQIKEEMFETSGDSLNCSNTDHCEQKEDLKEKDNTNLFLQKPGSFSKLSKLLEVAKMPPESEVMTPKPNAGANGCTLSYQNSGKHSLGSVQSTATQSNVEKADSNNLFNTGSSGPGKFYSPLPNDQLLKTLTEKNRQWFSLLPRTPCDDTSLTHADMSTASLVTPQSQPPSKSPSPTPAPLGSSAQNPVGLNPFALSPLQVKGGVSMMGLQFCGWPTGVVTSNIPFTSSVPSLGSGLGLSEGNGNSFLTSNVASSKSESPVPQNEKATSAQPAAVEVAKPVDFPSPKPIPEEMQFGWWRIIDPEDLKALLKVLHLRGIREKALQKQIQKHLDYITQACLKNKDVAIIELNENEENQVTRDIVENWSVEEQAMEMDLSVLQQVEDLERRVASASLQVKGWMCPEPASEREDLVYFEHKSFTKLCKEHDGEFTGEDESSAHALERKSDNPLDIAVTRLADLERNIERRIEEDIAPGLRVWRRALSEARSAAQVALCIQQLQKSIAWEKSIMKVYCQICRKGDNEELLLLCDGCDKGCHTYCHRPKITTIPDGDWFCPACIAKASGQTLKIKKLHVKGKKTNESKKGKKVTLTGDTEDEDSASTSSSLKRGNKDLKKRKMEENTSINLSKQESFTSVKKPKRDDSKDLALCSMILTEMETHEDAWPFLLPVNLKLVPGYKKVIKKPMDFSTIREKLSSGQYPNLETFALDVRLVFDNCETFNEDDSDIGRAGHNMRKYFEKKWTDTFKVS
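Inhibition is scored as reduced AlphaScreen emission. The BAZ2B/b-H3(5-23)K14Ac complex (50 nM each) in PBS pH 7.4, 0.01% Tween-20 meets compound (up to 110 uM) for 30 min at RT before bead addition.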
G9a block: inhibitors of human histone lysine methyltransferase G9a; Q96KQ7; G9a H3K9 monomethylation, AlphaScreen, 2 h; Potency, µM (top dose mostly 102 µM), actives largely listed as inhibitors; actives 8.8% (n = 350,000); AID 504332; further: nearly all actives have a fitted effect of over 75% in size
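Step 1: enzyme (final 20 nM) with compound, 15 min RT. Step 2: substrate peptide 500 nM and SAM 20 uM, 2 h RT. Step 3: anti-H3K9me1 antibody and AlphaScreen beads, 10 min, then plate read.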
HP1b chromo inh: inhibitors of HP1-beta chromodomain binding to methylated histone tails; P83916; Potency, µM (highest dose often 114 µM), hits mostly inhibitors; AlphaScreen HP1-beta / biotin-H3K9me3 peptide binding; actives 0.56% (n = 390,000); further: nearly all actives have a fitted effect of over 70% in size
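AlphaScreen: HP1-beta (50 nM) preformed 30 min with biotin-H3(1-18)K9me3 peptide (50 nM) in PBS pH 7.4, 0.01% Tween-20. Compound added for 30 min at RT, then streptavidin donor/nickel chelate acceptor beads (10 ug/mL) for 30 min.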
Sfp PPTase inh: blocks B. subtilis Sfp PPTase activity; Biochemical Sfp PPTase activity, qHTS; Potency, µM, usual class: inhibitors; actives 3.5% (n = 310,000);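 further: the enzyme is Sfp with the accession as filed and its product quenches rhodamine fluorescence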
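Reaction rates are the 30-min fluorescence difference (ex 525, em 598 nm) in wells containing 15 nM Sfp, 5 uM rhodamine-CoA and 12.5 uM BHQ-2-YbbR at pH 7.6 with 10 mM MgCl2.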
A number is an active result; n = inactive; u = inconclusive; x = no result given; [ ] = remark or other dose. Shown are actives, neighbours in structure and some others; about 12% of the full set was active somewhere. The call rests on the fitted dose curve; in most records, active means well fitted curve in the direction sought with a large enough effect; inconclusive means small, poorly fitted or top-dose-only effect, or another doubt; inactive means no such curve, though single readings can be large; an effect the other way counts as inactive or inconclusive.

SMILES	JMJD2A Tudor	BAZ2B inh	G9a block	HP1b chromo inh	Sfp PPTase inh
Cc1ccn2cc(CC(=O)O)nc2c1	39.8µM	56.2µM	20µM	70.8µM	56.2µM
CCOc1ccc(S(=O)(=O)N/N=C(\C)Cc2ccc(OC)cc2)cc1	n	u	40µM	n	n
CC1CN(CCOCCOc2ccccc2-c2ccccc2)CC(C)O1 (configuration not stated)	10µM	22µM	1.8µM	u	45µM
Cc1csc(NC(=O)CSc2nnc(Cn3c(=O)sc4ccccc43)n2-c2ccccc2)n1	n	n	u	n	79µM
COc1ccc(-c2ccc(/C=N/N3C(=O)C4C5C=CC(C6CC56)C4C3=O)o2)c([N+](=O)[O-])c1 (configuration not stated)	u	u	u	n	n
O=C1CCN(S(=O)(=O)c2ccccc2)CCN1CCOCc1ccc(F)cc1	n	n	n[12.7 µM]	n	n
Cc1cccc(C(=O)N/C(=C\c2ccco2)C(=O)N2CCCC2)c1	n	n	40µM	n	u
COc1cc2ncnc(NCc3ccccc3F)c2cc1OC	n	n	u	n	n
COc1ccc(C2CC(=O)Nc3c2c(=O)nc2c(C)cccn32)cc1 (configuration not stated)	n	n	n	n	x
O=C(Cc1ccccc1)NNC(=S)Nc1ccccc1	n	n	u	n	n
O=c1oc2cc([N+](=O)[O-])ccc2nc1/C=C(\O)c1cccc(Br)c1	u	u	20µM	n	n
CC(CC(=O)Nc1ccccc1)NCCCN1CCCC1=O (configuration not stated)	0.71µM	50µM	8.9µM	79µM	n
S=C(Nc1ccc(Cl)cc1Cl)Nn1cnnc1	n	n	u	n	13µM
Cc1cc(C)cc(NC(=S)Nc2cccc3cnccc23)c1	n	u	18µM	u	25µM
Cn1cc(C(=O)Nc2ccc(F)c(Cl)c2)cn1	n	n	n	n	n
COc1cccc(-c2nc3c(c(SCc4ccccc4)n2)Cc2c(CO)cnc(C)c2O3)c1	n	n	u	n	x
O=C(N/C(=C\c1ccco1)C(=O)N1CCCC1)c1ccccc1	n	n	40µM	n	n
CCOC(=O)C1CCN(S(=O)(=O)c2ccc(OC)c(Cl)c2Cl)CC1	n	n	n	n	n
Cc1ccnc(NC(=O)c2ccc(Cl)c(NC(=O)CCc3ccccc3)c2)c1	x	u	n	x	n
Cc1ccc(SC/C(O)=C(\C#N)c2nc3ccccc3s2)cc1	n	n	u	n	n
O=C(CS(=O)(=O)c1cn(CC(=O)N2CCCC2)c2ccccc12)Nc1ccccc1	n	n	n	n	n
COc1cccc(/C=C2\SC(=S)N(CCC(=O)N3CCCCC3CCO)C2=O)c1 (configuration not stated)	u	32µM	56µM	u	n
C[C@@H](NC(=O)[C@@H]1Cc2ccccc2CN1)C(=O)NC1CCCCC1	n	n	u	n	n
CCN(CC)CCCNC(=O)c1ccc(C)c(NC(=O)C2=C(C)OCCS2)c1	n	n	n	n	n
COC(=O)NC(NC(=S)Nc1ccc([N+](=O)[O-])cc1)C(Cl)(Cl)Cl (configuration not stated)	u	n	10µM	n	n
SMILES	JMJD2A Tudor	BAZ2B inh	G9a block	HP1b chromo inh	Sfp PPTase inh
O=C(c1cccc(Oc2ccc([N+](=O)[O-])cc2)c1)N1CCOCC1	n	n	n	n	n
Cc1ccc2nc(-c3ccc(NC(=O)COC(=O)c4cncc(Br)c4)cc3)sc2c1	n	n	25.1µM	n	n
COc1cc(/C=N/NC(=O)c2ccc(-n3cccc3)cc2)ccc1O	u	u	79.4µM	n	n
Cc1ccc(-n2c(C)nnc2SC(C)C(=O)N2CCCC2)cc1 (configuration not stated)	n	n	n	n	n
O=C(Nc1ccc2snnc2c1)Nc1cccc2ccccc12	n[11.4 µM]	n	50.1µM	n	n
Cc1cc(/C=C2\SC(=O)NC2=O)c(C)n1-c1ccc(N(C)C)cc1	n	n	n	n	n
COC(=O)C(CC(=O)c1ccc(Br)cc1)n1cccn1 (configuration not stated)	n	n	40µM	n	u
Cc1nnc2ccc(-c3ccc(NC(=O)c4ccc(Cl)nc4)cc3)nn12	x	n	79µM	x	n
Cc1cc(-c2n[nH]c(=S)n2/N=C/c2ccc(Br)s2)n[nH]1	13µM	n	u	n	n
CCOC(=O)C(=O)c1csc(NC(=O)CCSc2ccc(C)cc2)n1	n	x	70.8µM	n	n
COc1ccc(S(=O)(=O)NC2CCCC2)c(Cl)c1Cl	n	n	n	n	n
COc1ccc(OC)c(NC(=O)CS(=O)(=O)Cc2nc(-c3ccc(C)cc3)oc2C)c1	n	u	n	n	x
O=C(CSCc1ccccc1Br)NNC(=S)NCc1ccco1	u	n	39.8µM	n	n
CC(C)C(=O)Nc1ccc(N2CCN(c3ccc(F)cc3)CC2)cc1	n	n	n	n	n
O=C(Nc1ccc(S(=O)(=O)Nc2cnc3ccccc3n2)cc1)c1ccccc1Br	n	n	n	n	n
CCCNC(=O)c1ccc2c(c1)nc(C)n2-c1cccc(C)c1	n	n	n	n	n
CC(C)Sc1nc2ccccc2[nH]1	n	n	56µM	n	n
COC(=O)CNC(=O)C1CCN(S(=O)(=O)c2cnc[nH]2)CC1	n	n	n	n	n
O=C1/C(=C/c2cccs2)CCC/C1=C\c1cccs1	u	5.62µM	n	u	n
CCN(CC)S(=O)(=O)c1ccc(NN)nc1	20µM	x	n	n	13µM
Cc1ccc(Cn2ncc3c(NN)ncnc32)cc1	u	50.1µM	u	n	n
Cc1ccc(C(=O)Nc2ccc(C(=O)N/N=C/c3ccccn3)cc2)cc1	n	n	n	n	n
COc1ccc2c(c1)OC[C@H]1[C@@H]2N2C(=O)CNC(=O)[C@@]2(C)[C@H]1c1ccccc1	n	n	n[0.501 µM]	n	x
Cc1cccc(-c2nc3ccccc3c(=O)n2NC(=O)/C=C/c2ccc([N+](=O)[O-])cc2)c1	u	n	u	n	n
C=CCn1c(CNC(=O)c2ccco2)nnc1SCC(=O)c1ccccc1	n	n	u	n	45µM
O=C(CCN1C(=O)/C(=C/c2ccccc2F)SC1=S)NCCCn1ccnc1	u	40µM	x	n	n
COc1cc(CN(C)CC2CCCN(CCc3cccc(C(F)(F)F)c3)C2)ccc1O (configuration not stated)	n	n	45µM	n	n
Cc1ccc(S(=O)(=O)N2CCC(C(=O)Nc3nnc(C45CC6CC(CC(C6)C4)C5)s3)CC2)cc1	x	n	n	x	n
CC1Cc2ccccc2N1CC(=O)Nc1ccc(N2CCOCC2)cc1 (configuration not stated)	u	u	u	n	n
CCCn1c(=O)n(C)c(=O)c2c(SCC(=O)NCc3ccco3)nc(C3CC3)nc21	79µM	n	n	n	n
